# From PubChem
# Hits are enriched below; roughly 8.7% of the tested compounds scored in any of these assays.
# JMJD2A Tudor = qHTS Assay for Inhibitors of JMJD2A-Tudor Domain; Lysine-specific demethylase 4A (Homo sapiens), O75164; AlphaScreen JMJD2A-Tudor / H3K4me3 peptide binding; Potency, µM (highest dose often 114 µM), inactives show at the highest dose activity change, negative = inhibition, hits mostly inhibitors; hit rate 4.4% among 390,000; further: on the % scale 0 is the no-effect control and ±100 the full control effect; nearly all actives have a fitted effect of over 50% in size
# ALOX12 inh = Primary qHTS assay for inhibitors of human arachidonate 12S-lipoxygenase (ALOX12): Round 2 | purified 12hLO, xylenol orange hydroperoxide absorbance | Potency, µM (highest dose often 108 µM), for the others: top-dose activity change, negative = inhibition, usual class: inhibitors | Polyunsaturated fatty acid lipoxygenase ALOX12 (Homo sapiens), P18054 | hit rate 1.1% among 580,000; further: on the % scale 0 is the no-effect control and ±100 the full control effect
#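 Hydroperoxide product was detected by ferrous iron/xylenol orange as the 573 to 405 nm absorbance ratio. Arachidonic acid at 40 uM (final) was turned over for 30 min at room temperature by 150 nM human 12hLO, pH 7.0 Hepes buffer, after 15 min compound preincubation.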
# Sfp PPTase inh = qHTS Assay for Inhibitors of Bacillus subtilis Sfp phosphopantetheinyl transferase (PPTase); 4'-phosphopantetheinyl transferase ffp (Bacillus subtilis), Q9F4F7; Biochemical Sfp PPTase activity, qHTS; Potency, µM, for the others: largest response in the series, negative = inhibition, hits mostly inhibitors; hit rate 3.5% among 310,000; AID 1490, 2009;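 further: the enzyme is Sfp with the accession as filed and its product quenches rhodamine fluorescence; 0% = enzyme reaction without inhibitor and -100% = no enzyme wells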
#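 Step 1, compound plus 15 nM Sfp-PPTase, 15 min, room temperature. Step 2, add rhodamine-CoA (5 uM) and BHQ-2-YbbR (12.5 uM). Step 3, read 525/598 nm fluorescence at 0 and 30 min.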
# G9a inh = qHTS Assay for Inhibitors of Histone Lysine Methyltransferase G9a | Histone-lysine N-methyltransferase EHMT2 (Homo sapiens), Q96KQ7 | G9a H3K9 monomethylation, AlphaScreen, 2 h | Potency, µM (series often up to 102 µM), without a hit: at the top dose activity, negative = inhibition, actives largely listed as inhibitors | hit rate 8.8% among 350,000 | AID 504332, 2011; further: on the % scale 0 is the no-effect control and ±100 the full control effect; nearly all actives have a fitted effect of over 75% in size
# Target sequence (Q96KQ7 913-1193 limits assumed): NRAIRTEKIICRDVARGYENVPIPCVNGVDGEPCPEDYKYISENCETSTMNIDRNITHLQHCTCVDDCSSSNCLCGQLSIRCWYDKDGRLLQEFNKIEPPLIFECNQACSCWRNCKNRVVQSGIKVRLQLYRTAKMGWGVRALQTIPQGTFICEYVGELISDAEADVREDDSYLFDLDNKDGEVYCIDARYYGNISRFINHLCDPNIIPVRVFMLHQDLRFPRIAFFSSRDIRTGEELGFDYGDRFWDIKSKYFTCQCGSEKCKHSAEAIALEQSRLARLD
#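 Readings reflect AlphaScreen signal from monomethyl-H3K9 antibody detection. HMT at 20 nM; substrate b-H3K9 500 nM; cofactor SAM 20 uM; 2 h RT reaction; compounds tested as titrations in qHTS with 15 min preincubation.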
# BAZ2B block = qHTS Assay for Inhibitors of BAZ2B | Bromodomain adjacent to zinc finger domain protein 2B (Homo sapiens), Q9UIF8 | AlphaScreen BAZ2B-H3K14Ac peptide displacement | Potency, µM (top dose mostly 114 µM), inactives show at the top dose activity change, negative = inhibition, usual class: inhibitors | hit rate 4.4% among 360,000 | AID 504333, 2011; further: on the % scale 0 is the no-effect control and ±100 the full control effect; nearly all actives have a fitted effect of over 60% in size
#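 AlphaScreen luminescence quantifies BAZ2B engagement of H3K14Ac peptide; the protein and biotinylated peptide are both at 50 nM final, buffer PBS pH 7.4 with 0.01% Tween-20, all steps at room temperature.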
# HP1b binding inh = HTS for Inhibitors of HP1-beta Chromodomain Interactions with Methylated Histone Tails | AID 540317, 2011 | hit rate 0.56% among 390,000 | AlphaScreen HP1-beta / biotin-H3K9me3 peptide binding | Potency, µM (doses to about 114 µM), for inactives: at the highest dose activity change, negative = inhibition, actives largely listed as inhibitors | Chromobox protein homolog 1 (Homo sapiens), P83916; further: nearly all actives have a fitted effect of over 70% in size
# Target sequence (P83916 whole entry, looked up): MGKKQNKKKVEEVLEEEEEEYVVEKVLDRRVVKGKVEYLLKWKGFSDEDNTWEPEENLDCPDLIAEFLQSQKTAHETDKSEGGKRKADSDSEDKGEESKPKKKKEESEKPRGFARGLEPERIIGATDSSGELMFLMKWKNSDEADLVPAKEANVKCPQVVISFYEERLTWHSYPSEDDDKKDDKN
#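 AlphaScreen: HP1-beta (50 nM) preformed 30 min with biotin-H3(1-18)K9me3 peptide (50 nM) in PBS pH 7.4, 0.01% Tween-20. Compound added for 30 min at RT, then streptavidin donor/nickel chelate acceptor beads (10 ug/mL) for 30 min.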
# Starred values were filed as active, the others as inactive; u = inconclusive; x = no result shown; [ ] = another dose, or the depositor's remark. The call rests on the fitted dose curve; in most records, active means well fitted curve in the direction sought with a large enough effect; inconclusive means small, poorly fitted or top-dose-only effect, or another doubt; inactive means no such curve, though single readings can be large; an effect the other way counts as inactive or inconclusive. Potency means the concentration at half of the fitted maximal effect.
SMILES,JMJD2A Tudor,ALOX12 inh,Sfp PPTase inh,G9a inh,BAZ2B block,HP1b binding inh
CCOc1ccccc1N1CCN(C/C=C/c2ccc(N(C)C)cc2)CC1,5.62µM*,u,-29.6%,10µM*,5.62µM*,25.1µM*
Cc1ccccc1C1c2[nH]c3ccccc3c2CCN1C(=O)c1ccc(=O)n(C)n1 (configuration not stated),u,-8.7%,-17.8%,-24.8%[59 µM],10µM*,-2.8%
O=C1OC(c2ccccc2)Cc2cc(C(=O)N3CCN(c4ccc(F)cc4)CC3)ccc21 (configuration not stated),-26.0%,-14.8%,x,50.1µM*,-33.2%,-0.2%
Cc1nc2ccc(NC(=O)COc3ccccc3)cc2s1,-9.9%,-9.7%,5.2%,-2.7%,2.7%,32.6%
CC(NC(=O)c1ccc2c(c1)NC(=O)CCS2)c1ccncc1 (configuration not stated),x,8.91µM*,x,x,x,x
COc1cc(CN2CCc3c([nH]c4ccccc34)C2)cc(OC)c1,7.94µM*,u,1.6%,31.6µM*,35.5µM*,u
Cn1c(Cc2c[nH]c3ccccc23)n[nH]c1=S,5.01µM*,u,-7.0%,u,7.1%,-11.7%
COC(=O)Nc1ccc(S(=O)(=O)N2CCC(C)CC2)cc1,-9.2%,-5.9%,9.2%,17.5%[12.7 µM],10.8%,18.2%
Nc1nc2n[nH]nc2c(=O)[nH]1,-12.2%,6.2%,-11.2%,-3.2%[21.5 µM],x,34.0%
O=C(c1ccnc(Cl)c1)N1CCC(c2nc3cc(C(F)(F)F)ccc3s2)CC1,x,-39.7%,x,x,x,x
O=C(/C=C/c1ccc(O)c(O)c1)O[C@H](Cc1ccc(O)c(O)c1)C(=O)O,x,x,50.1µM*,u,3.55µM*,x
Cc1ccc(CCc2nnc(SCC(=O)Nc3ccccc3Cl)n2-c2ccccc2)o1,-32.5%,-19.1%,-21.8%,28.2µM*,u,-3.9%
Cc1ccc(/C=C/C(=O)NCc2cccs2)o1,u,-1.4%,10µM*,12.6µM*,u,u
COc1cc(OC)cc(C(=O)NCC(=O)N2CCN(c3ccc(O)cc3)CC2)c1,22.4µM*,u,56.2µM*,22.4µM*,-7.9%,u
CCCNC(=O)C1CC(c2ccccc2F)=NO1 (configuration not stated),x,29.6%,x,x,x,x
COc1cccc(OC)c1OCCCCN1CCCC1,7.94µM*,u,-21.9%,u,u,u
CC(C(=O)c1c[nH]c2ccccc12)N1CCC(C(N)=O)CC1 (configuration not stated),x,2.9%,x,x,x,x
CC(=O)c1cccc(NC(=O)Nc2cccs2)c1,-22.9%,234.9%,u,u,u,1.4%
Cc1c(NC(=O)C(C)OC(=O)c2cc(-c3cccc4ccccc34)nc3ccccc23)c(=O)n(-c2ccccc2)n1C (configuration not stated),-27.1%,5.7%,0.4%,11.2µM*,-4.7%,-2.7%
N=C1/C(=C\c2ccc(Br)o2)C(=O)N=C2SC(CC(=O)N3CCOCC3)=NN12,89.1µM*,-28.6%,2.1%,12.9%[12.7 µM],50.1µM*,22.7%
Cc1ccc(S(=O)(=O)N2CCCCC2)cc1NC(=O)Cc1c[nH]c2ccccc12,u,-14.2%,0.4%,-5.1%[59 µM],-6.0%,-4.3%
CN1CCN(C(=O)c2ccc(CS(=O)Cc3ccc(Cl)cc3)o2)CC1 (configuration not stated),-7.6%,4.1%,12.2%,-7.9%,-0.4%,23.5%
CC(C)n1c(SC2C(=O)CC(C)(C)CC2=O)nc2c1c(=O)n(C)c(=O)n2C,u,u,-16.7%,-35.3%[12.7 µM],u,39.3%
O=C(CSc1nnc(-c2ccco2)c(-c2ccco2)n1)Nc1ccccc1,50.1µM*,u,8.91µM*,-3.2%[2.33 µM],20µM*,22.4µM*
CC1CCN(Cc2c(O)ccc3c2O/C(=C\c2ccco2)C3=O)CC1,-26.6%,x,u,5.62µM*,50.1µM*,15.2%
SMILES,JMJD2A Tudor,ALOX12 inh,Sfp PPTase inh,G9a inh,BAZ2B block,HP1b binding inh
CCCCCCn1cc(C(=O)O)c(=O)c2ccccc21,u,12.0%,10.3%,44.7µM*,-34.7%,26.7%
COc1ccc(C2C(C(=O)c3cccs3)=C(O)C(=O)N2c2nnc(C)s2)cc1OC (configuration not stated),79.4µM*,x,56.2µM*,u,50.1µM*,24.0%
Cc1cc(=O)[nH]c(SCC(=O)Nc2nc3ccccc3s2)n1,-23.2%,-28.4%,79.4µM*,31.6µM*,u,27.7%
O=P(c1ccccc1)(c1ccccc1)C(O)c1ccccn1 (configuration not stated),u,2.2%,79.4µM*,x,20µM*,35.0%
CCC(CC)COC(=O)C1=C(C)NC(=O)NC1c1ccc(N(C)C)cc1 (configuration not stated),u,-48.2%,27.4%,15.8µM*,u,-10.3%
CC(NS(=O)(=O)c1ccc2c(c1)C(=O)c1cc(S(=O)(=O)NC(C)C(=O)O)ccc1-2)C(=O)O (configuration not stated),10µM*,-29.8%,-3.6%,28.2µM*,-20.2%,u
Cc1cc(C)nc(-n2nc(C)c3c(=O)[nH]c(C(F)(F)F)nc32)n1,79.4µM*,-25.8%,-29.4%,-41.5%[59 µM],-4.5%,10.3%
COc1ccccc1CN1C[C@@H](CO)[C@H](c2ccccn2)C1,x,52.4%,x,x,x,x
Cc1[nH]c2ccc3ncccc3c2c1C,-22.3%,-29.3%,-53.3%,u,50.1µM*,26.6%
Cn1cc(C(C(=O)O)N2CCN(c3ncccn3)CC2)c2ccc(C(=O)O)cc21 (configuration not stated),x,-28.6%,x,x,x,x
COc1cccc(C2CNC3(CCCC(C)C3)c3[nH]c4ccccc4c32)c1OC (configuration not stated),u,u,-22.7%,u,44.7µM*,4.9%
CSc1nc2ccc3nc(NC(=O)c4ccc(C)cc4)sc3c2s1,-19.9%,10.8%[57.4 µM],2.8%,-11.5%[59 µM],3.9%,51.3%
CCc1ccc(C(=O)N2CCC(C3CCNC3)CC2)cc1 (configuration not stated),x,-4.1%,x,x,x,x
CNS(=O)(=O)c1ccc2c3c(cccc13)C(=O)N2C,13.0%,8.91µM*,23.1%,39.7%,-4.3%,u
CC(=O)Nc1cccc(NC(=O)CSc2ccc(-c3ccco3)nn2)c1,u,u,31.6µM*,39.8µM*,u,17.0%
CN(Cc1ccc(Cl)cc1Cl)C(=O)CCN=C1NS(=O)(=O)c2ccccc21,x,-3.9%,x,x,x,x
CC(OC(=O)c1cc(-c2ccncc2)nc2ccccc12)C(N)=O (configuration not stated),x,-14.4%,x,x,x,x
O=C(CCS(=O)(=O)c1ccc(Br)s1)Nc1ccccc1Br,-19.7%,-2.0%,17.4%,50.1µM*,-32.9%,0.9%
CCCCN(C(=O)c1ccc2c(c1)OCCO2)c1c(N)n(CC(C)C)c(=O)[nH]c1=O,0.0%,-10.8%,x,44.7µM*,-4.1%,38.5%
